# Hits are enriched below; roughly 3.7% of the tested compounds scored in any of these assays.
# BH1578 lux ind = inducers of Vibrio cholerae quorum light production without autoinducers, primary screen, BH1578 luxS cqsA deficient, single point | V. cholerae BH1578 lux reporter, luminescence, 6 h | activation, % at 18.7 µM | 350,000 compounds, 0.16% hits | AID 588436, 2011; in the data active = activation mostly above about 9.7%, no sharp cut-off; inconclusive = no clear call, values can overlap the other calls; inactive = mostly below about 3.7%
# BoNT A protease = BoNT/A light chain protease inhibitors, primary screen, biochemical, flow cytometry, MLPCN library. Botulinum neurotoxin type A light chain protease (Clostridium botulinum A str. ATCC 3502). multiplex microsphere protease substrate cleavage. inhibition, % at 10 µM. 360,000 compounds, 0.17% hits. AID 588499, 2011; note: plate controls were buffer without enzyme for full effect and enzyme alone for no effect
# Anthrax LF inh2 = Bacillus anthracis LF protease inhibitors, primary screen, biochemical, multiplex microsphere, MLPCN library. Lethal factor (Bacillus anthracis), P15917. multiplex microsphere protease cleavage assay. inhibition, % at 10 µM. 360,000 compounds, 0.12% hits. AID 588501, 2011; note: plate controls were buffer without enzyme for full effect and enzyme alone for no effect
# Target sequence (P15917 whole entry, looked up): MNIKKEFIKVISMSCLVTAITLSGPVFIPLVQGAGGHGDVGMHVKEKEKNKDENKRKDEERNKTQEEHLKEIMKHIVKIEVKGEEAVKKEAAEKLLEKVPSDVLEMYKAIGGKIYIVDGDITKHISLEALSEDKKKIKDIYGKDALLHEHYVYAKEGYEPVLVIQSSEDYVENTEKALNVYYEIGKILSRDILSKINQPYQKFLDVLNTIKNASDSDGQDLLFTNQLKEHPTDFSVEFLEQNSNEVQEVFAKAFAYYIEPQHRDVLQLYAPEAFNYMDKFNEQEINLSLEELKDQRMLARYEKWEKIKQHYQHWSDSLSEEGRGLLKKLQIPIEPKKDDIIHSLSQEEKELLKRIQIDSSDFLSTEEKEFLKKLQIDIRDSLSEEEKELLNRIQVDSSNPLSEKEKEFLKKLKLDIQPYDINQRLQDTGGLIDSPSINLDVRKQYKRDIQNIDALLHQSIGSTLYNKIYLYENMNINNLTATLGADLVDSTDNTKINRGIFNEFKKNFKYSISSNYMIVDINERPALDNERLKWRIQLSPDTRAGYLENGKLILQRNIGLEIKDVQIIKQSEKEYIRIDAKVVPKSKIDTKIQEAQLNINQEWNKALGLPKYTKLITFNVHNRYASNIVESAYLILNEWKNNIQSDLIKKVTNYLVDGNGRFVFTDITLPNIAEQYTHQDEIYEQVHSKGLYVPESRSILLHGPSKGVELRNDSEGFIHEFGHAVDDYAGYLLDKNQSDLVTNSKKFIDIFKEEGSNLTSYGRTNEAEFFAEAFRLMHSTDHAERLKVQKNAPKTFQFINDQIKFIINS
# BJeLR lethal = MLPCN primary cell-based screen for lethality selective to Ras in HRASV12 cells | inhibition, % (no concentration beside the values) | BJeLR (HRASV12) viability, CellTiter-Glo ATP luminescence, 48 h | 300,000 compounds, 0.17% hits; in the data active = inhibition above about 50%; inconclusive = no clear call, values can overlap the other calls
# BoNT F protease = BoNT/F light chain protease inhibitors, primary screen, biochemical, flow cytometry, MLPCN library; Botulinum neurotoxin type F light chain protease (Clostridium botulinum); Multiplex microsphere protease cleavage assay; inhibition, % at 10 µM; 360,000 compounds, 0.22% hits; in the data active = inhibition above about 35%, passing the limit was not always enough; inconclusive = no clear call, values can overlap the other calls; note: plate controls were buffer without enzyme for full effect and enzyme alone for no effect
# Bead autofluor = compound fluorescence in toxin protease inhibitor counterscreen. fluorescence intensity (concentration not given with the values). 360,000 compounds, 3.1% hits. compound autofluorescence counterscreen, microsphere flow cytometry; active compounds read high; in the data active = fluorescence intensity above about 16000; inconclusive = no clear call, values can overlap the other calls
# The depositor's hits bear a star; i = inactive; ? = inconclusive; / = no result given. Cut-off read from the data, not from the text of the source, unless noted: active = inhibition above about 30%; inconclusive = no clear call, values can overlap the other calls; inactive = below that.
SMILES,BH1578 lux ind,BoNT A protease,Anthrax LF inh2,BJeLR lethal,BoNT F protease,Bead autofluor
NC(=O)Cn1cc(C=C2C(=O)NC(=O)NC2=O)c2ccccc21,i,-1.8,3.0,1.0,-4.1,2839
O=S(=O)(c1ccc(Cl)cc1)N1c2ccccc2Oc2nc3ccccc3nc21,i,-0.2,-7.0,-7.5,-8.1,5559
Cc1ccc(S(=O)(=O)c2nc(NCc3ccc4c(c3)OCO4)sc2Cl)cc1,-0.2,2.7,1.0,-12.7,-0.1,25130*
CCCOP(=O)(c1ccc(N(C)C)cc1)C(O)c1ccncc1 (stereo not given),3.0,1.5,-7.7,/,2.6,19418*
COc1cccc(-c2n[nH]c(=S)n2Cc2ccco2)c1OC,-0.1,5.5,-6.3,6.5,6.4,20736*
COc1c(F)c(F)c(C(=O)Nc2ccc(N3CCN(C(C)=O)CC3)c(Cl)c2)c(F)c1F,-0.2,?,-4.9,3.3,-7.4,17323*
Cc1[nH]c(=O)c(C#N)c2c1COC(C)(C)C2,-0.2,0.0,-6.3,4.7,-10.7,4176
Cc1cc(-n2nc(C)cc2C)n2nc(C)c(-c3ccc(Cl)cc3)c2n1,-0.2,13.3,-20.2,2.5,17.5,17908*
O=C(N/N=C/C=C/c1ccccc1[N+](=O)[O-])c1ccncc1,i,-1.2,?,-16.3,55.5*,3912
c1ccc(-n2c(-c3ccncc3)nnc2-c2ccco2)cc1,-7.1,-0.1,-1.7,3.9,3.9,16681*
CC(Oc1ccc(Cl)cc1Cl)c1nc(-c2ccc(NC(=O)c3ccncc3)cc2)no1 (stereo not given),-0.2,-2.4,-1.9,16.7,-5.5,21041*
C=CCNC(=S)N/N=C/c1ccc(OCc2ccccc2Cl)cc1,i,0.1,1.8,22.2,-3.6,19727*
CNc1cncc(-c2cccc(C(=O)NCCN(C)C)c2)n1,0.6,0.0,2.0,/,-0.2,3523
CCOc1nc(NCCc2ccc(OC)c(OC)c2)nc(N2CCN(c3ccc(OC)cc3)CC2)n1,i,-0.8,-1.8,-2.0,-0.6,23445*
Clc1ccc(Cl)c(-c2ccc(/C=N/c3ncn[nH]3)o2)c1,i,?,-12.3,-1.3,1.2,22627*
Cc1ccc(C)c(NC(=S)NNC(=O)c2csc3c2CCCC3)c1,-0.2,0.5,0.4,3.9,1.1,16276*
O=S(=O)(c1ccc(F)cc1)N(CCO)CC(O)Cn1c2ccccc2c2ccccc21 (stereo not given),1.8,-2.0,-5.3,2.9,-7.0,16893*
O=C(Nc1cccc(-c2cn3cccnc3n2)c1)c1ccc2c(c1)OCO2,-0.6,?,-5.2,2.6,12.2,19449*
N#CC(c1ccccc1)C(CC(=O)c1ccccc1)c1ccccc1 (stereo not given),i,-0.3,-2.9,/,-1.6,3846
Cc1ccc(C)c(N2CCN(S(=O)(=O)c3ccc4c(c3)CCN4C(=O)CCC(=O)O)CC2)c1,-3.1,-0.1,5.7,-6.2,-6.7,5743
O=C(Nc1ccc(Cl)cc1)c1ccc2sc([C@@H]3O[C@H](CO)[C@@H](O)[C@H]3O)nc2c1,-1.3,0.0,4.3,/,-0.8,3660
O=C(c1cc(C2CCCCN2S(=O)(=O)c2ccc(F)cc2F)on1)N1CCOCC1 (stereo not given),-4.5,0.2,2.2,/,-1.0,3735
Cc1cc(C(=O)NC2=NCCS2)cs1,-2.2,?,-0.3,2.2,-10.5,22079*
O=C1C=C(c2ccccc2)CC(c2cccs2)C1n1cnc([N+](=O)[O-])c1 (stereo not given),i,0.2,1.1,2.1,-11.5,2405
CNS(=O)(=O)c1cccc(C(=O)OCC(=O)Nc2nc(OC)cc(OC)n2)c1,i,-2.1,-0.4,/,4.7,8512
SMILES,BH1578 lux ind,BoNT A protease,Anthrax LF inh2,BJeLR lethal,BoNT F protease,Bead autofluor
CCC(C)N(CC(=O)NCc1ccc(OC)cc1)C(=O)c1csnn1 (stereo not given),i,?,-15.1,-1.8,8.5,16830*
CCN(CC)S(=O)(=O)c1ccc(Cl)c(C(=O)NC)c1,i,0.5,-0.3,-3.4,9.0,2453
COc1cccc(-c2nnc(SCC(=O)OC(C)C)n2N)c1,-2.6,-0.9,-2.9,-3.4,-2.5,19700*
CC(=NCc1cccnc1)c1c(O)n(Cc2ccccc2)c(=O)[nH]c1=O,-0.3,-0.8,-2.1,8.9,2.0,5958
CCCCC(=O)Nc1cccc(NC(=O)c2ccccc2Br)c1,-0.2,0.3,-1.5,5.3,1.2,20490*
Cc1ccc(C(C)NC(=O)/C(C#N)=C\c2c(C)[nH]c3ccccc23)cc1 (stereo not given),-12.5,0.3,-4.2,-9.4,5.2,11242

# Bioassay records (PubChem BioAssay)
